Only some compounds are listed: those with a hit (about 18% of all), similar ones and a draw of the others.
VDR inh: vitamin D3 receptor (human) inhibition. VDR-SRC2-3 peptide fluorescence polarization, 2 h. actives 0.93% (n = 400,000). P11473. AID 504847. Potency, µM, for inactives: max response, negative = inhibition, most hits filed as inhibitors
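After 23 nl compound addition and a short centrifugation, plates sat for 2 hours at ambient temperature; polarization of fluorescence then indicated loss of VDR binding to peptide SRC2-3.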
KAT2A inh: GCN5L2 (KAT2A) acetyltransferase inhibition. AID 504327. Q92830. GCN5L2 HAT assay, ThioGlo1 CoA-SH fluorescence. Potency, µM (top dose mostly 58.9 µM), inactives show at the highest dose activity change, negative = inhibition, most hits filed as inhibitors. actives 0.21% (n = 390,000)
Target sequence (Q92830 whole entry, looked up): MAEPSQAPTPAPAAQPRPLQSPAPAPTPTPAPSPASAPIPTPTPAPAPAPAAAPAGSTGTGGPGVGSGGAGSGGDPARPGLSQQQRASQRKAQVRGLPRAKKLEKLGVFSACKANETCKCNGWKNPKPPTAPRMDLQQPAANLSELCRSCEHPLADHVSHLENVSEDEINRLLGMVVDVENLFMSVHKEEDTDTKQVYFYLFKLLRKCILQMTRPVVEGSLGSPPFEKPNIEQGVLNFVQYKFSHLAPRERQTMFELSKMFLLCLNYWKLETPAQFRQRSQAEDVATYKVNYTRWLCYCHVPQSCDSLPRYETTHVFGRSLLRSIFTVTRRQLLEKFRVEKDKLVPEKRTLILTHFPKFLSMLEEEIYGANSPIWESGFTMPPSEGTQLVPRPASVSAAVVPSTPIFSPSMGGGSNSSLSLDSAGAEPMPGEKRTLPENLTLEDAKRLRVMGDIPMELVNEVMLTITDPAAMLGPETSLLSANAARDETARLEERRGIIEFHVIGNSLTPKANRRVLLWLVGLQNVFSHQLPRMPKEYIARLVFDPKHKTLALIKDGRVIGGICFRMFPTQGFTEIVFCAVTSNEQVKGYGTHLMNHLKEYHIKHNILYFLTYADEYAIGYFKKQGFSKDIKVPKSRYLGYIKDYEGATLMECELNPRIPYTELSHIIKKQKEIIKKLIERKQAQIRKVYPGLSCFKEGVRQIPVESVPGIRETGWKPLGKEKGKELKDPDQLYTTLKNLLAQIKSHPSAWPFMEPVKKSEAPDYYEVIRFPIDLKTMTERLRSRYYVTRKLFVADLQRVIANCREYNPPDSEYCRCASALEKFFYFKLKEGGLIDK
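ThioGlo1-coupled HAT assay: 20nM GCN5L2, 70uM acetyl-CoA, 75uM H3(1-25) peptide, pH 7.5. Fluorescence read at 340/540nm at start and after 20 min at room temperature.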
TDP1 cell CPT: DT40-hTDP1 cell growth loss with CPT. Potency, µM (doses to about 46.2 µM), for inactives: top-dose activity change, negative = growth inhibition, actives largely listed as inhibitors. actives 12% (n = 420,000). chicken DT40 Tdp1-/-;hTDP1 cells + 20 nM CPT, ATP luminescence, 48 h; further: nearly all actives have a fitted effect of over 55% in size
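Chicken DT40 Tdp1-/- cells stably complemented with human TDP1 were seeded at 400 cells/well in medium containing 20 nM camptothecin, exposed to pin-transferred compounds, and grown at 37 °C for at least 48 hr. Viability was read as ATP luminescence.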
DT40 TDP1 no CPT: qHTS for Inhibitors of human tyrosyl-DNA phosphodiesterase 1 (TDP1): qHTS in cells in absence of CPT | DT40 Tdp1-/- hTDP1 cells, no CPT, ATP luminescence, 48 h | actives 15% (n = 420,000) | AID 686978, 2013 | Potency, µM (series often up to 46.2 µM), inactives show at the highest dose activity change, negative = growth inhibition, usual class: inhibitors; further: nearly all actives have a fitted effect of over 55% in size
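Growth kinetics read by CellTiter-Glo luminescence after ≥48 hr at 37 °C. Cells: DT40 Tdp1-/- stably carrying human TDP1, 400 per well, compound exposure in the absence of CPT (DMSO vehicle).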
TDP1 inh: TDP1 (human) enzyme inhibition; Q9NUW8; recombinant TDP1, AlphaScreen DNA substrate cleavage; Potency, µM (doses to about 130 µM), without a hit: at the top dose activity change, negative = inhibition, hits mostly inhibitors; actives 0.28% (n = 350,000); further: nearly all actives have a fitted effect of over 40% in size
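Here, a 5' biotin and 3' phosphotyrosine-FITC DNA oligonucleotide reports Tdp1 activity: intact substrate bridges AlphaScreen beads, while cleavage leaves a 3' phosphate and drops signal. All incubations at room temperature.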
PLK1 PBD inh: PLK1 (human) polo-box domain binding inhibition. actives 2.8% (n = 360,000). P53350. Potency, µM, for inactives: max response, negative = inhibition, usual class: inhibitors. Plk1 PBD binding of FITC phosphopeptide, fluorescence polarization; further: series mostly up to about 57 µM; nearly all actives have a fitted effect of over 65% in size
Starred values were filed as active, the others as inactive; u = inconclusive; x = no result shown; [ ] = dose if it differs, or a comment. The call rests on the fitted dose curve; in most records, active means well fitted curve in the direction sought with a large enough effect; inconclusive means small, poorly fitted or top-dose-only effect, or another doubt; inactive means no such curve, though single readings can be large; an effect the other way counts as inactive or inconclusive. On the % scale 0 is the no-effect control and ±100 the full control effect; potency means the concentration at half of the fitted maximal effect.

SMILES	VDR inh	KAT2A inh	TDP1 cell CPT	DT40 TDP1 no CPT	TDP1 inh	PLK1 PBD inh
O=C(COC(=O)/C=C/c1ccccc1[N+](=O)[O-])NNC(=O)c1ccc(F)cc1	1.2%	-6.9%	-3.0%	-1.0%	3.6%[0.505 µM]	-5.7%
COC(=O)c1ccc2nc(-c3ccc(C)cc3)c(Cc3cccc(F)c3)n2c1	x	x	20.6µM*	20.6µM*	x	12.5%
CCOC(=O)c1cc2sccc2n1CC(=O)O	2.5%	-0.4%	-2.4%	0.8%	-2.5%	-11.3%
C[C@H]1CN=C(N(C)C)N1CC1CCC(C(C)(C)C)CC1 (some centres not stated)	-13.5%	-3.3%	13µM*	11.6µM*	x	2.0%
CC(=O)c1ccc(-c2ccc([C@H]3[C@@H]4C=CCC[C@@]4(C)C(=O)N3Cc3ccccc3)c(F)c2)cc1	-23.6%	-12.4%	20.6µM*	16.4µM*	1.2%	-17.6%
O=C(C1=C[C@H](c2csc3ccccc23)C[C@H](OCc2ccc(CO)cc2)O1)N1CCN(Cc2ccc3c(c2)OCO3)CC1	-19.5%	-0.1%	16.4µM*	u	5.1%	0.4%
CC(C)C(=O)OCc1cn(-c2ccc(Cl)c(Cl)c2)nn1	-9.7%	-0.2%	u	-3.1%	-8.8%	21.2µM*
Cc1ccc(-c2cc(C(=O)N3CCN(c4ccccc4)CC3)c3ccccc3n2)cc1C	8.7%	-12.4%	u	16.4µM*	7.8%	x
COc1ccccc1OCCCCCc1c(C)n[nH]c1C	2.8%	u	u	u	2.5%	-4.8%
CN(c1ccc(F)cc1)S(=O)(=O)c1ccc(Cl)c(C(=O)NC2(C)CCS(=O)(=O)C2)c1 (configuration not stated)	25.8%	1.0%	-21.8%	u	-0.2%	-8.1%
Cc1ccccc1-c1cnc2c(c1)C(=O)N([C@@H](C)CO)C[C@@H](C)[C@H](CN(C)Cc1ccccc1F)O2	x	x	u	16.4µM*	x	-8.6%
COc1cc(CN2CCNC(=O)C2CC(=O)N(Cc2nccn2C)C(C)C)cc(OC)c1 (configuration not stated)	9.5%	18.0%	-2.9%	-1.0%	x	0.1%
COc1ccc(-c2cc(C(=O)N3CCN(c4ccccc4)CC3)c3ccccc3n2)cc1OC	10.1%	-5.3%	u	16.4µM*	1.0%	0.2%
O=C(N/N=C/c1c(F)c(F)c(F)c(F)c1F)c1cc(-c2ccccc2)nc2ccccc12	13.8%	8.2%	u	-28.7%	x	-4.1%
C=CCNC(=S)NNC(=O)c1ccc([N+](=O)[O-])cc1	19.9%	-0.8%	-16.4%	-13.8%	5.4%	-17.2%
Cc1cnc(C)c(-c2ccc(F)c3c2OC(CNC(=O)Cc2c(F)cccc2F)C3)n1 (configuration not stated)	x	x	8.9%	-10.6%	x	x
Cc1ccc(CNC(=O)C(=O)NCC(c2cccs2)S(=O)(=O)c2ccccc2)cc1 (configuration not stated)	-4.6%	8.9%	-1.9%	4.0%	13.9%	x
Clc1ccc(OCc2nc3ccccc3n2Cc2ccccc2)c(Cl)c1	-7.7%	0.1%	u	u	4.8%[12.3 µM]	x
COc1ccccc1NC(=S)N(Cc1ccccc1)Cc1cccs1	3.7%	-2.9%	-8.4%	-9.7%	2.6%	-4.8%
CCOC(=O)N1CCC(N2Cc3cccc(C(=O)Nc4cc(F)ccc4F)c3C2=O)CC1	-13.7%	-4.5%	u	u	-1.0%	-3.9%
COc1ccc(-c2ccc(/C=C(\NC(=O)c3ccccc3)C(=O)N3CCOCC3)o2)cc1	-5.0%	-5.4%	14.6µM*	20.6µM*	4.8%	-11.6%
C#Cc1ccc(NC(=O)C2(C)CCN2C(=O)C/C=C/c2ccccc2)cc1 (configuration not stated)	x	x	16.4µM*	9.2µM*	x	-8.3%
CCCc1cnc2c(c1SCC(=O)Nc1ccccc1F)c(=O)n(C)c(=O)n2C	-3.7%	-2.6%	u	23.1µM*	0.0%	x
Cc1ccc(-c2cc(-c3coc4ccc(Cl)cc4c3=O)c3c(n2)-c2ccccc2OC3)cc1	12.2%	-5.6%	5.7%	-0.4%	-0.6%	x
CCC(CO)Oc1cc(NC(=O)c2ccc(OC)cc2)c2ncn(C(C)C)c2c1 (configuration not stated)	u	-3.5%	18.4µM*	u	-3.3%	-4.3%
SMILES	VDR inh	KAT2A inh	TDP1 cell CPT	DT40 TDP1 no CPT	TDP1 inh	PLK1 PBD inh
CCN(C(=O)c1oc2ccc(S(=O)(=O)N3CCCCCC3)cc2c1C)c1ccccc1	-3.5%	-4.9%	23.1µM*	14.6µM*	5.2%	x
O=C(NCc1cccnc1)NC1(C(F)(F)F)Oc2ccc(Cl)cc2O1 (configuration not stated)	-26.1%	-7.4%	10.3µM*	11.6µM*	-4.1%	3.4%
COc1ccc(N=C2NN=C(c3ccc4c(c3)OCCO4)CS2)cc1	-9.8%	0.0%	20.6µM*	25.9µM*	3.5%	26.7µM*
CCOC(=O)c1ccc2c(c1)N(Cc1cccc(C(F)(F)F)c1)C(=O)c1ccccc1S2(=O)=O	9.8%	14.5%	u	16.4µM*	2.6%	x
COc1cccc(CNCCNC(=O)c2ccco2)c1OC	-12.8%	-0.1%	-7.2%	-21.9%	1.8%	18.9µM*
CCOCCn1c(CN2CCC(Cc3ccccc3)CC2)nc2c1c(=O)n(C)c(=O)n2C	-9.0%	-3.2%	18.4µM*	11.2µM*	5.8%	-9.0%
COc1ccc(C(=O)Nc2ncc3c(n2)CC(C)CC3=O)cc1 (configuration not stated)	-4.9%	-4.0%	4.2%	-7.5%	0.0%	-7.6%
CN(C)S(=O)(=O)c1ccc(C(=O)Nc2ccn(C)n2)cc1	22.9%	-2.1%	9.9%	2.9%	-0.3%	-6.4%
COc1ccc(C(C)=O)cc1CSc1nc2ccccc2c(=O)n1-c1ccccc1C	0.6%	-5.8%	18.4µM*	20.6µM*	5.3%	-0.2%
CCOC(=O)CSc1nc2cc(C)ccc2cc1C#N	16.0%	u	13µM*	10.3µM*	-6.2%	-14.5%
COC(=O)c1ccc2nc(-c3ccco3)c(Cc3cccc(Cl)c3)n2c1	x	x	u	16.4µM*	x	-28.6%
O=[N+]([O-])c1cccc(-c2nc(N3CCOCC3)c3ccccc3n2)c1	x	-6.5%	x	x	6.0%	x
CC(=O)OC1C=C[C@@H](OC(C)=O)C1 (some centres not stated)	-0.4%	45.6%	x	x	8.2%	x
Cc1cc(O)cc(O)c1-c1onc(C(F)(F)F)c1-c1cscn1	0.7%	-1.3%	18.4µM*	10.3µM*	4.9%	0.2%
Cc1[nH]n(-c2ccc([N+](=O)[O-])cc2)c(=O)c1C=NCCc1c[nH]c2ccccc12	-15.7%	55.6%	11.6µM*	u	1.8%	-5.1%
